Broadly, the AC50 is the concentration giving half of the maximal activity seen.

Molecules are shown by their SMILES. Calls of active or inactive are those of the source. How the source made its calls: active means hit-call score of the fitted dose curve at least 0.9, where 1 is the maximum; inactive means score below 0.9.

Common to all, as to conditions: mRNA level, 48 h; actives raise or lower the signal
Read-out in assay [1]: Early growth response protein 1 (EGR1) transcription factor, EGR1 (gene 1958)
Kind of assay: LTEA_HepaRG_EGR1: Life Technologies and Expression Analysis (LTEA) Assay for Early growth response protein 1 (EGR1) transcription factor using HepaRG (AID 2283490). The gist of the method: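 Differentiated human HepaRG cells in serum-free induction medium were exposed in duplicate for 48 h to eight concentrations (top 100 uM, half-log steps) in 0.5% DMSO. EGR1 mRNA was quantified by qRT-PCR, normalized to ACTB, GAPDH and POLR2A, and fitted bidirectionally versus DMSO.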

Read-out in assay [2]: Ezrin (EZR), EZR (gene 7430)
Kind of assay: LTEA_HepaRG_EZR: Life Technologies and Expression Analysis (LTEA) Assay for Ezrin (EZR) using HepaRG (AID 2283491). The method, boiled down:
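Read-out is EZR transcript level by qRT-PCR, normalized to three housekeeping genes and fitted bidirectionally against the DMSO control. Human HepaRG cells received test chemicals for 48 h at eight half-log concentrations up to 100 uM in 0.5% DMSO.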

Read-out in assay [3]: Cytochrome P450 3A7 (Homo sapiens) (UniProt P24462)
Kind of assay: LTEA_HepaRG_CYP3A7: Life Technologies and Expression Analysis (LTEA) Assay for CYP3A7 using HepaRG (AID 2283492). The method, boiled down: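 CYP3A7 transcript measured by qRT-PCR (ACTB, GAPDH, POLR2A normalization) after 48 h chemical exposure of HepaRG cells in duplicate. Eight half-log concentrations, maximum 100 uM, 0.5% DMSO vehicle; bidirectional curve fitting against DMSO baseline.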

Read-out in another assay: CYP3A5 (gene 1577)
The assay can be described thus: LTEA_HepaRG_CYP3A5: Life Technologies and Expression Analysis (LTEA) Assay for CYP3A5 using HepaRG (AID 2283493). The method, boiled down: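 Differentiated HepaRG cells in serum-free induction medium were dosed 48 h with test chemicals (8-point half-log series, top 100 uM, 0.5% DMSO, duplicate). CYP3A5 mRNA measured by qRT-PCR, normalized to ACTB, GAPDH, POLR2A; bidirectional fit versus DMSO.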

Read-out in assay [4]: Fatty Acid-Binding Protein 1 (FABP1), FABP1 (gene 2168)
Kind of assay: LTEA_HepaRG_FABP1: Life Technologies and Expression Analysis (LTEA) Assay for Fatty Acid-Binding Protein 1 (FABP1) using HepaRG (AID 2283494). The method, boiled down: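 Differentiated human HepaRG cells were exposed in duplicate for 48 h in serum-free induction medium to 8-point half-log concentration series topping at 100 uM in 0.5% DMSO. FABP1 mRNA measured by TaqMan qRT-PCR, normalized to ACTB/GAPDH/POLR2A; bidirectional fit versus DMSO.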

Read-out in assay [5]: Cytochrome P450 4A22 (Homo sapiens) (UniProt Q5TCH4)
Kind of assay: LTEA_HepaRG_CYP4A22: Life Technologies and Expression Analysis (LTEA) Assay for Cytochrome P450 4A22 (CYP4A22) using HepaRG (AID 2283495). The gist of the method: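 Gene expression measured by qRT-PCR against three housekeeping genes (ACTB, GAPDH, POLR2A), with gain or loss fitted relative to 0.5% DMSO vehicle. HepaRG cultures received 48 h chemical treatment, top concentration 100 uM, half-log steps, duplicate wells.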

Read-out in assay [6]: Cytochrome P450 7A1 (Homo sapiens) (UniProt P22680)
Kind of assay: LTEA_HepaRG_CYP7A1: Life Technologies and Expression Analysis (LTEA) Assay for Cytochrome P450 7A1 (CYP7A1) using HepaRG (AID 2283496). The method, boiled down: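 Gene expression endpoint in human HepaRG liver cells treated for 48 h with test chemicals (up to 100 uM, 0.5% DMSO). Values come from bidirectional concentration-response fitting versus DMSO.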

Read-out in assay [7]: Glutathione S-Transferase (GSTA2), GSTA2 (gene 2939)
Kind of assay: LTEA_HepaRG_GSTA2: Life Technologies and Expression Analysis (LTEA) Assay for Glutathione S-Transferase (GSTA2) using HepaRG (AID 2283497). The method, boiled down:
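Human HepaRG cells, plated 48 h, then exposed in serum-free induction medium for 48 h to eight half-log concentrations up to 100 uM in 0.5% DMSO, duplicate. GSTA2 mRNA by qRT-PCR, normalized to ACTB/GAPDH/POLR2A; bidirectional fit versus DMSO.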

Read-out in assay [8]: Glutamate-cysteine ligase catalytic (GCLC), GCLC (gene 2729)
Kind of assay: LTEA_HepaRG_GCLC: Life Technologies and Expression Analysis (LTEA) Assay for Glutamate-cysteine ligase catalytic (GCLC) using HepaRG (AID 2283498). The method, boiled down:
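Differentiated human HepaRG cells, plated 48 h then switched to serum-free induction medium, were exposed in duplicate for 48 h to 8 half-log concentrations topping at 100 uM in 0.5% DMSO. GCLC mRNA was quantified by qRT-PCR against ACTB, GAPDH and POLR2A.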

Read-out in assay [9]: growth arrest and DNA damage 45 (GADD45G), GADD45G (gene 10912)
The assay can be described thus: LTEA_HepaRG_GADD45G: Life Technologies and Expression Analysis (LTEA) Assay for growth arrest and DNA damage 45 (GADD45G) using HepaRG (AID 2283499). The gist of the method: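 GADD45G transcript level by qRT-PCR (housekeeping-normalized: ACTB, GAPDH, POLR2A) after 48 h chemical treatment of a single HepaRG lot in serum-free induction medium; eight-point half-log series up to 100 uM in 0.5% DMSO, duplicates, up- or down-regulation scored.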

Cytochrome P450 3A7 (Homo sapiens), sequence (P24462 whole entry, looked up): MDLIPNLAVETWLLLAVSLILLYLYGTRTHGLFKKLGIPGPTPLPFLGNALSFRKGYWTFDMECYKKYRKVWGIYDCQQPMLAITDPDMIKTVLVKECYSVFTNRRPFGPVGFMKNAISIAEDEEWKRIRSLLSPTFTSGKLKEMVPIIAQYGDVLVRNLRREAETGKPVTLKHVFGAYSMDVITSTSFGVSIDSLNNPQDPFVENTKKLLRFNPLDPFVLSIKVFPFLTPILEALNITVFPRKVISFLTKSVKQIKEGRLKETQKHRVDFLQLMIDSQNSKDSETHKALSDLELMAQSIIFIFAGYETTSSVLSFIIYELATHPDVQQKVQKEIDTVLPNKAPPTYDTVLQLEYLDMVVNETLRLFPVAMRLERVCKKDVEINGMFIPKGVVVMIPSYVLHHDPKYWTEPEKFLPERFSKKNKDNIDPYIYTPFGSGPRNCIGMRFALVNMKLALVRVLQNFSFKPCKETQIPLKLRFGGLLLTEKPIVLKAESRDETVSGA

Consider `CC(C)Oc1cccc(NC(=O)c2ccccc2C(F)(F)F)c1`, for which the compound was called inactive (in [1]; in [2]; in assay [3]; with CYP3A5 (gene 1577); in assay [4]; in assay [5]). Moreover, the outcome in [6], in assay [8] and in [9] was inactive. In addition, the AC50 in [7] is 50 µM (active).
For the compound `CN/C(=N\[N+](=O)[O-])NCc1cnc(Cl)s1`, the compound was called inactive (in assay [1]; in [2]; in assay [3]; in the assay with CYP3A5 (gene 1577); in [5]; in [7]). Moreover, the call in [8] and in [9] was inactive. For the same compound, the figures for the AC50 in assay [4] and in assay [6] were 33.4 µM (active) and 50 µM (active), respectively.
For `CS(=O)(=O)c1cc(C(F)(F)F)ccc1C(=O)c1cnoc1C1CC1`, the compound was called inactive (in [1]; in assay [2]; in assay [3]; with CYP3A5 (gene 1577); in assay [4]; in assay [5]). Moreover, the compound was called inactive in assay [6], in assay [7] and in assay [8].
As for `Clc1cccc(C(Cl)(Cl)Cl)n1`, the call (in assay [1]; in assay [2]; in [3]; with CYP3A5 (gene 1577); in assay [4]; in assay [5]) was inactive. Besides, the result in assay [6], in assay [7], in [8] and in assay [9] was inactive.
Take `N#CN=C1SCCN1Cc1ccc(Cl)nc1`: the result (in assay [1]; in [2]; in assay [3]; with CYP3A5 (gene 1577); in assay [4]; in assay [5]) was inactive. For the same compound, the compound was classed as inactive in assay [6], in assay [7] and in assay [8].
Regarding `CCN(CC)C(=O)C(C)Oc1cccc2ccccc12` (configuration not stated), the result (in [1]; in [2]; with CYP3A5 (gene 1577); in assay [7]; in [9]) was inactive. For the same compound, the half-maximal activity concentration (AC50) is 80.2 µM (active) in assay [3], 70.4 µM (active) in [4], 78.3 µM (active) in assay [5] and 35.5 µM (active) in assay [6].
Regarding `N#Cc1c(Cl)cccc1Cl`, the outcome (in assay [1]; in [2]; in assay [3]; in the assay with CYP3A5 (gene 1577); in [4]; in assay [5]) was inactive. Further, the outcome in assay [6], in [7], in assay [8] and in assay [9] was inactive.
For the compound `O=C1C2CC=CCC2C(=O)N1SC(Cl)(Cl)Cl` (configuration not stated), the compound was called inactive (in [1]; in assay [2]; in assay [3]; in the assay with CYP3A5 (gene 1577); in assay [4]; in assay [5]). In addition, the call in assay [6], in assay [7], in assay [8] and in [9] was inactive.
In the case of `COP(=S)(OC)Oc1ccc([N+](=O)[O-])c(C)c1`, the compound was called inactive (in [1]; in [2]; in assay [3]; with CYP3A5 (gene 1577); in [4]; in assay [5]). For the same compound, the outcome in assay [6], in assay [7], in [8] and in assay [9] was inactive.
As for `COP(=S)(OC)SCn1nnc2ccccc2c1=O`, the outcome (in assay [1]; in assay [2]; in assay [3]; with CYP3A5 (gene 1577); in assay [4]; in assay [5]) was inactive. Besides, the compound was classed as inactive in assay [6], in assay [7], in [8] and in assay [9].
For the compound `Cc1ccc(N=CN(C)C=Nc2ccc(C)cc2C)c(C)c1`, the compound was called inactive (in assay [1]; in assay [2]; in assay [3]; with CYP3A5 (gene 1577); in assay [4]; in assay [5]). The compound was called inactive in assay [6], in assay [7] and in [8].
Turning to `COCC(C)N(C(=O)CCl)c1c(C)csc1C` (configuration not stated), the compound was classed as inactive (in assay [1]; in [2]; in assay [3]; with CYP3A5 (gene 1577)). For the same compound, the half-maximal activity concentration (AC50) in [4] was 50 µM (active); in [6], 29.5 µM (active); in assay [7], 25 µM (active); in assay [8], 50 µM (active).
For `COCc1cnc(C2=NC(C)(C(C)C)C(=O)N2)c(C(=O)O)c1` (configuration not stated), the compound was called inactive (in assay [1]; in assay [2]; in assay [3]; with CYP3A5 (gene 1577); in assay [4]; in assay [5]). The compound was called inactive in assay [6], in assay [7], in assay [8] and in assay [9].
For the compound `CC1(C)C(C=C(Cl)Cl)C1C(=O)OC(C#N)c1cccc(Oc2ccccc2)c1` (configuration not stated), the call (in assay [1]; in [2]; in assay [3]; with CYP3A5 (gene 1577); in assay [4]; in assay [5]) was inactive. Further, the result in [7], in assay [8] and in [9] was inactive. In addition, in assay [6], the AC50 is 13.9 µM (active).
As to `Cc1c(COC(=O)[C@@H]2[C@H](/C=C(\Cl)C(F)(F)F)C2(C)C)cccc1-c1ccccc1`, the call (in assay [1]; in assay [2]; in the assay with CYP3A5 (gene 1577); in [5]; in assay [7]; in assay [8]) was inactive. For the same compound, the compound was called inactive in [9]. Besides, the AC50 in assay [3] was 4.87 µM (active); in assay [4] it was 35 µM (active); in [6], 14.8 µM (active).
Turning to `CC(C)N1C(=O)N(c2ccccc2)CSC1=NC(C)(C)C`, the outcome (in assay [1]; in assay [3]; with CYP3A5 (gene 1577)) was inactive. Further, the AC50 in assay [2] is 50 µM (active); in assay [4], 44.8 µM (active); in assay [5], 63.6 µM (active); in [6], 70.4 µM (active); in assay [7], 82.3 µM (active); in [8], 81.8 µM (active). Moreover, the AC50 in assay [9] is 76.1 µM (active).
On to `Nc1c(Cl)c(Cl)nc(C(=O)O)c1Cl`, for which the compound was called inactive (in assay [1]; in assay [2]; in [3]; with CYP3A5 (gene 1577); in assay [4]; in [5]). Also, the outcome in assay [6], in assay [7], in [8] and in [9] was inactive.
In the case of `CC(C)=CC1C(C(=O)OCc2coc(Cc3ccccc3)c2)C1(C)C` (configuration not stated), the result (in assay [1]; in assay [2]; with CYP3A5 (gene 1577); in assay [4]; in assay [5]; in [6]) was inactive. Further, the compound was called inactive in assay [7] and in assay [8].

The values above are taken from PubChem BioAssay (EPA / NIEHS).
